Test results from PubChem BioAssay (NCI).
This is part of a sample that, as a whole, favours compounds with a hit. Of some 79,000 tested, about 15% had one in any assay. Unmarked numbers belong to inactive results. Active and inactive are the calls of the source. No stated cut-off is given here; in the data, active means growth inhibition above about 70%; inactive means the rest.

Assay: NCI Yeast Anticancer Drug Screen. Data for the bub3 strain (AID 167)
Conditions: S. cerevisiae bub3 mutant strain, at 50.0 µM, hits give high values
In short: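 Readout: yeast growth inhibition, expressed relative to vehicle-only wells. The test organism is a mutant strain from a panel with lesions in DNA repair or checkpoint genes.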

Row | SMILES | growth inhibition
1 | CCCCCCCCN(CCCCCCCC)C(=O)C(C)O (centres undefined) | 97.5% (active)
2 | O=C1C=CC(=O)C1=Cc1ccc(Cl)c(Cl)c1 | 98.8% (active)
3 | COc1ccc([N+](=O)[O-])cc1NC(=O)Nc1ccc(C(=O)OCC(C)C)cc1 | 45.3%
4 | CCOC(=O)n1c2ccccc2c(=O)n1CCO | 97.3% (active)
5 | CC(=O)OC12CCC3C4CC=C5CC(O)CCC5(C)C4C(=O)C3C1(C)N1CC(C)CC(O)C1C2C (centres undefined) | 64.2%
6 | Cc1cccnc1NC(=S)Nc1ccccc1Cl | 91.8% (active)
7 | CS(=O)(=O)OCCN(CCOS(C)(=O)=O)c1ccc(C=Nc2ccc(-c3cnc(-c4ccc(Cl)cc4)s3)cc2)c(Cl)c1 | 92.3% (active)
8 | CC1(Cc2ccccc2)CCCC(C=O)C1=O.[Cu+2] (centres undefined) | -3.85%
9 | C[N+]1(c2ccccc2)C=C(c2ccccc2)SC1=S (centres undefined) | 54.8%
10 | CC12CCC3c4cc(O)ccc4CCC3C1CCC2O (centres undefined) | 55.4%

Assay: NCI Yeast Anticancer Drug Screen. Data for the mlh1 rad18 strain (AID 175)
Conditions: S. cerevisiae mlh1 rad18 strain growth inhibition; at 5.0 µM (retest, dose inferred, filed as 0.5); hits give high values
In short: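 Yeast w/ defined DNA-repair lesions; compound exposure; growth vs vehicle controls → % inhibition.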

Row | SMILES | growth inhibition
11 | OCCSCc1cc(Cl)cc(Cl)c1O | 0%
12 | CC(=O)Nc1ccccc1C(O)(c1ccccc1)c1ccccc1 | -5%
13 | Cc1cc(N=Nc2ccccc2C)c(N)cc1N | -13%
14 | O=C(Nc1ccc(Cl)cc1)Nc1nnc(/C=C/c2ccc(Cl)c(Cl)c2)o1 | 1%
15 | CCCCCCCCCCCC(=O)OCCOC(=O)CCCCCCCCCCC | 3%
16 | CCN(C(C)=O)c1ccc2c(c1)Cc1ccccc1-2 | -10%
17 | O=[N+]([O-])c1cccn2nc(C3OC(CO)C(O)C3O)nc12 (centres undefined) | -2%
18 | Oc1cc(CNCc2ccccc2)c(O)c(CNCc2ccccc2)c1 | 8%
19 | N#CSC#Cc1ccc(C#CSC#N)cc1 | 100% (active)
20 | O=C(O)/C=C/C(=O)NNc1nc2ccccc2s1 | -7%
21 | COc1ccc2c(c1)[n+]([O-])c(-c1ccc(C)cc1)c(N)[n+]2[O-] | 63%
22 | C=CCc1cc([N+](=O)[O-])ccc1O | -4%
23 | CC(C)C1=CC23CCC4C(C)(C(=O)O)CCCC4(C)C2CC1c1c(O)ccc(O)c13 (centres undefined) | 81% (active)
24 | NC(=O)C(CCc1cccc2ccccc12)c1ccccc1 (centres undefined) | -8%
25 | CC(CO)CCC(=O)C(C)C1C(=O)CC2CC3CC(O)CCC3(C)CC21C (centres undefined) | 16%
26 | Oc1c(Cl)cc(Cl)cc1/C=C1\C=Nc2ccccc21 | -3%
27 | CCCC(C(=O)OCCN1CCCC1(C)C)C1CCCC1 (centres undefined) | 36%
28 | OCCN1CCN(CCCN2c3cc(Cl)ccc3Sc3ccsc32)CC1 | -7%
29 | O=C(O)/C=C/c1ccc2c(c1)CCCC2 | -19%
30 | CC(NNC(=S)N1CCCC1)c1ccc2ccccc2n1 (centres undefined) | 15%

Row | SMILES | growth inhibition
31 | c1cc(CCSSCCc2ccncc2)ccn1 | 2%
32 | CCOC(=O)C(N=Nc1ccc(Br)c(C)c1)C(C)=O (centres undefined) | 4%
33 | N#CC(C(=O)CCCC(=O)Nc1cccc([N+](=O)[O-])c1)c1cccc2ccccc12 (centres undefined) | 5%
34 | Cc1ccc(S(=O)(=O)NNC(=O)c2sc(-c3nc(C)c(C(=O)NNS(=O)(=O)c4ccc(C)cc4)s3)nc2C)cc1 | 2%
35 | Nc1nc(Cl)cc(Nc2ccc(Cl)c(Cl)c2)n1 | -3%
36 | CN(C)C=Nc1c2ccccc2nc2ccccc12 | -8%
37 | Cc1cc(N=[N+]=[N-])c2cc(C3CCCCC3)ccc2n1 | -2%
38 | CCN(CC)C(=O)CCCCC(=O)OC(C)C | -1%
39 | CC12CCC(C(Br)(Br)C1=O)C2(C)C (centres undefined) | 16%
40 | CCCCCCCCN(CCCCCCCC)C(=O)C(C)O (centres undefined) | 27%
41 | O=C1C=CC(=O)C1=Cc1ccc(Cl)c(Cl)c1 | 100% (active)
42 | COc1ccc([N+](=O)[O-])cc1NC(=O)Nc1ccc(C(=O)OCC(C)C)cc1 | 13%
43 | CCOC(=O)n1c2ccccc2c(=O)n1CCO | -33%
44 | CC(=O)OC12CCC3C4CC=C5CC(O)CCC5(C)C4C(=O)C3C1(C)N1CC(C)CC(O)C1C2C (centres undefined) | -23%
45 | Cc1cccnc1NC(=S)Nc1ccccc1Cl | 28%
46 | CS(=O)(=O)OCCN(CCOS(C)(=O)=O)c1ccc(C=Nc2ccc(-c3cnc(-c4ccc(Cl)cc4)s3)cc2)c(Cl)c1 | 0%
47 | CC1(Cc2ccccc2)CCCC(C=O)C1=O.[Cu+2] (centres undefined) | 0%
48 | C[N+]1(c2ccccc2)C=C(c2ccccc2)SC1=S (centres undefined) | 12%
49 | CC12CCC3c4cc(O)ccc4CCC3C1CCC2O (centres undefined) | 4%
